The source of these data is paper PMC7862700, “An all-to-all approach to the identification of sequence-specific readers for epigenetic DNA modifications on cytosine”.

Common to all, as to assay: DAPPL (digital affinity profiling via proximity ligation, sequencing); 10 mM Tris-HCl pH 7.5, 50 mM NaCl, 1 mM DTT, 4% glycerol, room temperature, 30 min; GST-TFs on glutathione beads, 16-mer random dsDNA library, 0.1% formaldehyde crosslink after washing; high values mean tight binding
For one test, the target named is T1, FEV (Homo sapiens, UniProt Q99581 1-238).
T1 sequence: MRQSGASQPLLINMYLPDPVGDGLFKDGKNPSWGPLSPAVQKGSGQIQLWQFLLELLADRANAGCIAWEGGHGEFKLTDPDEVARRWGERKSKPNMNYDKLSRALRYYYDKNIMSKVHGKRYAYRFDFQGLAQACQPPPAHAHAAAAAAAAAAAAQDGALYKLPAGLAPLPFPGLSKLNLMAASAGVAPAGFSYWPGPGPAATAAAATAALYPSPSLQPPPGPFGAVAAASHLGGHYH
The settings on record: protein: recombinant; tags: N-terminal GST; dsDNA, one strand shown. The gist of the method: (§1)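 Human transcription factors carrying a GST fusion were produced in yeast, bound to glutathione beads, tagged with DNA barcodes and pooled together with a tag-only sample. Each pool was held with 200 nmole of a random double-stranded 16-mer DNA library in Tris/NaCl/DTT/glycerol buffer for 30 min at room temperature, then washed, crosslinked in 0.1% formaldehyde, proximity-ligated with BsaI/T4 ligase (1 h, 37 °C), PCR-amplified and sequenced on an Illumina NextSeq500. Binding signal is the read frequency of each hexamer for a given factor divided by its frequency in the tag-only sample.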

A further test concerns the target ETV5 (Homo sapiens, UniProt P41161 1-510). The settings on record: protein: recombinant; tags: N-terminal GST; dsDNA, one strand shown. An outline of the steps:
as §1

The next test concerns the target HSF1 (Homo sapiens, UniProt Q00613 1-529). The settings on record: protein: recombinant; tags: N-terminal GST; chain copies: 3; dsDNA, one strand shown. The gist of the method: as §1
The next test has as its target T2, SPIC (Homo sapiens, UniProt Q8N5J4 1-248).
T2 sequence: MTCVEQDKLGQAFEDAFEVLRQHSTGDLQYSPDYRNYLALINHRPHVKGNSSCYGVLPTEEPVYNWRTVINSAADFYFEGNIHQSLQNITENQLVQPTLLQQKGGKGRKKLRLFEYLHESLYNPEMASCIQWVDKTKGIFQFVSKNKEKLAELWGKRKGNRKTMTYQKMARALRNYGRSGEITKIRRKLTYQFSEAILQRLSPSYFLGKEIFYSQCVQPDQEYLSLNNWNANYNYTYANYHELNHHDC
Conditions: protein: recombinant; tags: N-terminal GST; dsDNA, one strand shown. An outline of the steps:
as §1

The target of another test is ELF4 (Homo sapiens, UniProt Q99607 1-663). Conditions: protein: recombinant; tags: N-terminal GST; dsDNA, one strand shown. An outline of the steps: as §1
ELF4, sequence (Q99607 whole entry): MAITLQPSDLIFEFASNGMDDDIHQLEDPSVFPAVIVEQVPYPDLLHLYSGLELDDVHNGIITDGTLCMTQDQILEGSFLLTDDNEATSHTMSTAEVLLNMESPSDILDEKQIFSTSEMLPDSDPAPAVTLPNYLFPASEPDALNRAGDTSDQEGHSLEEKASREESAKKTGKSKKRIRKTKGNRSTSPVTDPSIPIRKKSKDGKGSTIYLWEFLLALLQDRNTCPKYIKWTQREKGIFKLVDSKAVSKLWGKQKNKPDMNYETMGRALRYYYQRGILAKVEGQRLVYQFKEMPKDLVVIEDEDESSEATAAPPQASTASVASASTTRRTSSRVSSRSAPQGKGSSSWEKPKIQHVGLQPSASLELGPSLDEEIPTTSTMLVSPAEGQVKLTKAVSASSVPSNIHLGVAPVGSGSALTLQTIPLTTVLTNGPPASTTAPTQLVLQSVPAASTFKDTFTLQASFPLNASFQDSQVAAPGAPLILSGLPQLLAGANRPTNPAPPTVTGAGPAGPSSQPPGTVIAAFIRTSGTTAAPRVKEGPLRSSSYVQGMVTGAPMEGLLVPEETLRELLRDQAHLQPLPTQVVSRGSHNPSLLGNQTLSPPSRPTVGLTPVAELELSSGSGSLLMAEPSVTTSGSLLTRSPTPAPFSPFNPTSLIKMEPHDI
The next test has as its target T3, ELK4 (Homo sapiens, UniProt P28324-2 1-405).
T3 sequence: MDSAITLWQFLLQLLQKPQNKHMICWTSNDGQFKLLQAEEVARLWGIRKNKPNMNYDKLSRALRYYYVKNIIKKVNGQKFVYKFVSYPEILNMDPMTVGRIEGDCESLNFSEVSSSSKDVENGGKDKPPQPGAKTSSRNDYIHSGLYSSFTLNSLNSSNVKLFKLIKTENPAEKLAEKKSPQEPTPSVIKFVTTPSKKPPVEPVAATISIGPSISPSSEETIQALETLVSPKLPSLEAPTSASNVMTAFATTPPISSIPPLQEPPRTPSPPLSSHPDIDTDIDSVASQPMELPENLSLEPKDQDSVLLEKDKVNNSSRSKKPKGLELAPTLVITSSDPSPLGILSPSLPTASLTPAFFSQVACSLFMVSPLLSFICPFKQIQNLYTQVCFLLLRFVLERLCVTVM
The settings on record: protein: recombinant; tags: N-terminal GST; dsDNA, one strand shown. An outline of the steps:
as §1

For the next test, the target named is T4, ETV2 (Homo sapiens, UniProt O00321 1-342).
T4 sequence: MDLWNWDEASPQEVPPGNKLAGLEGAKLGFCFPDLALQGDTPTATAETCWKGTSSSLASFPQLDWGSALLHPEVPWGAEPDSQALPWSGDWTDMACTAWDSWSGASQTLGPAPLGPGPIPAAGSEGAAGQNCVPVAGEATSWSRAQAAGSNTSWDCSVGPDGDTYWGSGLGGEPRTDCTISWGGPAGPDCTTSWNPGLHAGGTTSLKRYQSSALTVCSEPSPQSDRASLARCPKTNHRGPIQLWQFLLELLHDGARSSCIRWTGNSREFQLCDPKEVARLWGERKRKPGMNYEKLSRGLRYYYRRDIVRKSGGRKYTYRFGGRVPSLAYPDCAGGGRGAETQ
Conditions: protein: recombinant; tags: N-terminal GST; dsDNA, one strand shown. An outline of the steps: as §1

In another test the target is T5, ELF3 (Homo sapiens, UniProt P78545 1-371).
T5 sequence: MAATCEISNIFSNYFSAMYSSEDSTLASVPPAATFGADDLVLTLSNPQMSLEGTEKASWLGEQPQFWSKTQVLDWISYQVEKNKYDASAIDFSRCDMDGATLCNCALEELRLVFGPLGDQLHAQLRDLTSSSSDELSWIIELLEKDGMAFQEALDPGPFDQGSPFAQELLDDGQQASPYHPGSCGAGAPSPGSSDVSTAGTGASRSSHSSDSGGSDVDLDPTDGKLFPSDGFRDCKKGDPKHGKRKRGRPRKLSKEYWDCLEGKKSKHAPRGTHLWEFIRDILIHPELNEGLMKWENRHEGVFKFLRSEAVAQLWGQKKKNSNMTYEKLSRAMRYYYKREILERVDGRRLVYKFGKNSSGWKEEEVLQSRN
The settings on record: protein: recombinant; tags: N-terminal GST; dsDNA, one strand shown. An outline of the steps: as §1

For a further test, the target named is CRX (Homo sapiens, UniProt O43186 1-299). Conditions: protein: recombinant; tags: N-terminal GST; dsDNA, one strand shown. An outline of the steps:
as §1

A further test has as its target ETV1 (Homo sapiens, UniProt P50549 1-477). Conditions: protein: recombinant; tags: N-terminal GST; dsDNA, one strand shown. An outline of the steps: as §1
A further test has as its target T6, ERF (Homo sapiens, UniProt P50548 1-548).
T6 sequence: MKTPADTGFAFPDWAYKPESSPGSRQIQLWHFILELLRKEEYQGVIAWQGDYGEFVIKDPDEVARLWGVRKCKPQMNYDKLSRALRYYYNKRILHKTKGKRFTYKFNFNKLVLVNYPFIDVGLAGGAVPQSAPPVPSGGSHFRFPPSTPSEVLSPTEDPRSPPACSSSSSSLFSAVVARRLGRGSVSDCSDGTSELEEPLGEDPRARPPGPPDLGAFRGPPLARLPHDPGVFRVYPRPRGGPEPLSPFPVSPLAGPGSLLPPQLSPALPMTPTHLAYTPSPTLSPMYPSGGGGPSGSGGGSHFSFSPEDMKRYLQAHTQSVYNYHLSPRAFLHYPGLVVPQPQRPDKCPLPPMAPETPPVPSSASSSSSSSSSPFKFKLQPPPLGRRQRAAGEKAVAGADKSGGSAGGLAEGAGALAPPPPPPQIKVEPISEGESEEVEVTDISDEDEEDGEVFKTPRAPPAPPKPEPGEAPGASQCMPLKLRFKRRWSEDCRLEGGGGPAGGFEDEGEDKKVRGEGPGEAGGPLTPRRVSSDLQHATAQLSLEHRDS
Conditions: protein: recombinant; tags: N-terminal GST; dsDNA, one strand shown. The gist of the method: as §1

In the next test the target is T7, ETV3L (Homo sapiens, UniProt Q6ZN32 1-361).
T7 sequence: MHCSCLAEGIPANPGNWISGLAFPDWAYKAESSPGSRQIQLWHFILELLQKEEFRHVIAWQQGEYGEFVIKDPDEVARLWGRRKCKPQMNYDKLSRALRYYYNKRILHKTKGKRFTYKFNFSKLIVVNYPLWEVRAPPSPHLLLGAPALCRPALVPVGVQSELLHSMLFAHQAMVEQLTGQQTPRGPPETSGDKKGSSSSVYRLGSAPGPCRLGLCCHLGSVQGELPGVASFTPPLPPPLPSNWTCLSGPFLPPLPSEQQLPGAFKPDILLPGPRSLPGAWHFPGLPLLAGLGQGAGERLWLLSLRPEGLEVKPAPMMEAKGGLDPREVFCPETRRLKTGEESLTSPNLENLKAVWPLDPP
Conditions: protein: recombinant; tags: N-terminal GST; dsDNA, one strand shown. An outline of the steps: as §1

The target of a further test is T8, ETS2 (Homo sapiens, UniProt P15036 1-469).
T8 sequence: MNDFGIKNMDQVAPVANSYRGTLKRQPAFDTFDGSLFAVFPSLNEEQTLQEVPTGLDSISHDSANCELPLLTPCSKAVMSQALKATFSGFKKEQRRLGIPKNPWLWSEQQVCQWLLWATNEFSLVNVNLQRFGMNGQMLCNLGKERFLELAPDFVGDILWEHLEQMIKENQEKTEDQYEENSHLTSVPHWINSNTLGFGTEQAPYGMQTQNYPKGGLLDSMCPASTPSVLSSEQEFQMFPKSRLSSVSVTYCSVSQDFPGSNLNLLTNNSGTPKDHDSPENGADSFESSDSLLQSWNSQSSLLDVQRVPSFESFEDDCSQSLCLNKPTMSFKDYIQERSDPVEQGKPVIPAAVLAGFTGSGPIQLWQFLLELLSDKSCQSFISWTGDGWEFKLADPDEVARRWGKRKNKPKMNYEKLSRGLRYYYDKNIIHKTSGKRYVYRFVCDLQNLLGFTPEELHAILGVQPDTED
Conditions: protein: recombinant; tags: N-terminal GST; dsDNA, one strand shown. An outline of the steps: as §1

The target in a further test is T9, SPDEF (Homo sapiens, UniProt O95238 1-335).
T9 sequence: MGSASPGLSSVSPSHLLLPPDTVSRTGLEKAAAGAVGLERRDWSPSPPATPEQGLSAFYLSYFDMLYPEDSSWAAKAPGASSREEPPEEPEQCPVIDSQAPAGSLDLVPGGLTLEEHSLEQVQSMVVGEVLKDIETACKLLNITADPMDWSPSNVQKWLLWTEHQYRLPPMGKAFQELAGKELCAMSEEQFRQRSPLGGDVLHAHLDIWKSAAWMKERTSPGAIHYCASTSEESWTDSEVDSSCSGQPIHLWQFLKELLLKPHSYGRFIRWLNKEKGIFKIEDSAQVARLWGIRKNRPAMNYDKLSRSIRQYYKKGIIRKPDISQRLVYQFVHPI
The settings on record: protein: recombinant; tags: N-terminal GST; dsDNA, one strand shown. An outline of the steps:
as §1

In another test the target is T10, ETV7 (Homo sapiens, UniProt Q9Y603 1-341).
T10 sequence: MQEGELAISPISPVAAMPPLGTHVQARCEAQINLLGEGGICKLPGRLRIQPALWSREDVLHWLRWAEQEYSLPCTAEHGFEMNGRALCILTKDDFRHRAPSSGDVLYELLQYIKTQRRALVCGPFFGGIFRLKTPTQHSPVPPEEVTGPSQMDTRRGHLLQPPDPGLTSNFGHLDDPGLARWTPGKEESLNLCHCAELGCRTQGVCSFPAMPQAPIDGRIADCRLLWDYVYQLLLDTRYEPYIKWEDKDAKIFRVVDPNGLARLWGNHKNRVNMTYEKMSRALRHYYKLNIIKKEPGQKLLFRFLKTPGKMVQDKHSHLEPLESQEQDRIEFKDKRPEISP
The settings on record: protein: recombinant; tags: N-terminal GST; dsDNA, one strand shown. The gist of the method: as §1

The target of a further test is T11, ELF5 (Homo sapiens, UniProt Q9UKW6-2 1-255).
T11 sequence: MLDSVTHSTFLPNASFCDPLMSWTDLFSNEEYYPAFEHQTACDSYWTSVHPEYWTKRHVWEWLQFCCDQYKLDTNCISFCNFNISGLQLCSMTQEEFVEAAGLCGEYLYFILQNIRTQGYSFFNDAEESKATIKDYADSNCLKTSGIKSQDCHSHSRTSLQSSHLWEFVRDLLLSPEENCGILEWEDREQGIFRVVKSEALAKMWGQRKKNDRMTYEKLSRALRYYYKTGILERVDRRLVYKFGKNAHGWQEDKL
The settings on record: protein: recombinant; tags: N-terminal GST; dsDNA, one strand shown. An outline of the steps: as §1

The target of another test is T12, ETV3 (Homo sapiens, UniProt P41162-2 1-143).
T12 sequence: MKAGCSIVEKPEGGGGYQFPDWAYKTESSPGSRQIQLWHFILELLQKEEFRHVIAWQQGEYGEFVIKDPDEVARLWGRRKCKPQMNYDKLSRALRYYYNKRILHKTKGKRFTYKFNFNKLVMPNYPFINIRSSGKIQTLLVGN
Conditions: protein: recombinant; tags: N-terminal GST; dsDNA, one strand shown. The gist of the method: as §1

Another test has as its target ETV6 (Homo sapiens, UniProt P41212 1-452). Conditions: protein: recombinant; tags: N-terminal GST; dsDNA, one strand shown. The gist of the method:
as §1

ETV1, sequence (P50549 whole entry): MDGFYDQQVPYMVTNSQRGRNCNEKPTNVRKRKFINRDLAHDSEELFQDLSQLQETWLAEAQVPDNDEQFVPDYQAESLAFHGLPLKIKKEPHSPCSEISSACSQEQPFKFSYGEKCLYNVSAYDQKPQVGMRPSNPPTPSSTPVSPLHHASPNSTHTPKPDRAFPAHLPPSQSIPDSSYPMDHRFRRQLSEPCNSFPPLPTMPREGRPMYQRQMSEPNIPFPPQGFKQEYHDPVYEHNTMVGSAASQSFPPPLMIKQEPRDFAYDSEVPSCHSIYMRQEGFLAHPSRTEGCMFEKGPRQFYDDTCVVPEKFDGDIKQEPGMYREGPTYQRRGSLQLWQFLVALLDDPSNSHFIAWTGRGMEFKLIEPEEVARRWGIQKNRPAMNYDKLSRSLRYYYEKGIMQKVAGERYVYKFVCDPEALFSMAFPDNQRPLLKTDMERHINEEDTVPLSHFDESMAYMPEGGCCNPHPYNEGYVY
ETV5, sequence (P41161 whole entry): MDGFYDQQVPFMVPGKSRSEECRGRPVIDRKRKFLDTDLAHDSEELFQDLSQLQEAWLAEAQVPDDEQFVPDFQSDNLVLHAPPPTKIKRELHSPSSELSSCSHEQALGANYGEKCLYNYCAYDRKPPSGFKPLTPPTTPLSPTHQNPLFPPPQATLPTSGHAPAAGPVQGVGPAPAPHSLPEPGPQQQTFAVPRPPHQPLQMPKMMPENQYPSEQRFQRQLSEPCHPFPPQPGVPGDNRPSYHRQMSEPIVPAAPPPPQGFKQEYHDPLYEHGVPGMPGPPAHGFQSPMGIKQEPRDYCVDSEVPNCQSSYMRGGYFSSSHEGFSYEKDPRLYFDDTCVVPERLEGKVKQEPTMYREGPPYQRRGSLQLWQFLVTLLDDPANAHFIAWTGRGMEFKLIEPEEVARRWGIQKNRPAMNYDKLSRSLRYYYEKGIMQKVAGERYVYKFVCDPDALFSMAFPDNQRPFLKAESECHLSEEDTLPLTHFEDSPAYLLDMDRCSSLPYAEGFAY
HSF1, sequence (Q00613 whole entry): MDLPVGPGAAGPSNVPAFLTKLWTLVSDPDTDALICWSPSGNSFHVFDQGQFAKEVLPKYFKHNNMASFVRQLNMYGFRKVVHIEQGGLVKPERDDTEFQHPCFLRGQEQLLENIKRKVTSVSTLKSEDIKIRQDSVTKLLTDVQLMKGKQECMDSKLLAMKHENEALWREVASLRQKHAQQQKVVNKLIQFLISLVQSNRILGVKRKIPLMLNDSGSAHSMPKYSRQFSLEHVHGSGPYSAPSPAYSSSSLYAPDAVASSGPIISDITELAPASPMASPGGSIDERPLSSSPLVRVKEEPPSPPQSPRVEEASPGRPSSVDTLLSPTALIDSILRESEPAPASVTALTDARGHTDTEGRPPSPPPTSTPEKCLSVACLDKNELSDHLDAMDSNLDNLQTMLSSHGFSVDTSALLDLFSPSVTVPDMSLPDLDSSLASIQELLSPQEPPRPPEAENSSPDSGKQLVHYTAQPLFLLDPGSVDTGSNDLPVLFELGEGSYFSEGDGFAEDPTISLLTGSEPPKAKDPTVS
CRX, sequence (O43186 whole entry): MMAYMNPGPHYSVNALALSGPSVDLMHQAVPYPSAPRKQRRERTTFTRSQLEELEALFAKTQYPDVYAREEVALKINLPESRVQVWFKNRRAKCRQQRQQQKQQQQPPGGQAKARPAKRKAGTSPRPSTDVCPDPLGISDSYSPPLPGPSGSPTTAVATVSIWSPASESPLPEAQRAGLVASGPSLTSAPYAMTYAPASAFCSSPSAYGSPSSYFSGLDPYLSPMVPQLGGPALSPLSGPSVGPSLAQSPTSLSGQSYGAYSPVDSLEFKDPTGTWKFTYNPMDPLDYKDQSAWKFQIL
ETV6, sequence (P41212 whole entry): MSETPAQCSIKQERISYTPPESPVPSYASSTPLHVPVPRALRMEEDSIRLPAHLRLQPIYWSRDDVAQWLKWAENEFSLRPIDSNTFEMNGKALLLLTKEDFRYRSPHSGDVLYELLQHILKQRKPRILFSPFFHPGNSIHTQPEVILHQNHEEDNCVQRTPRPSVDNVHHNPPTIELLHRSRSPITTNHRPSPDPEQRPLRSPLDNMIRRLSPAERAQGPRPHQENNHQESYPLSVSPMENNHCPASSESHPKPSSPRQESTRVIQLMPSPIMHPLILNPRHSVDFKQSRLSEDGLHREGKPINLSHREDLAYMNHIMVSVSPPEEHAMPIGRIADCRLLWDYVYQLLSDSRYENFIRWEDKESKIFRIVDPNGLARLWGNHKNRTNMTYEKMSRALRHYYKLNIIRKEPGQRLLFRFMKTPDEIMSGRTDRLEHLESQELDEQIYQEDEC

As for TTAACA, the binding signal with FEV is 1.13 fold enrichment (6-mer frequency, TF over GST control); in the test with ETV5 it was 1.14 fold enrichment (6-mer frequency, TF over GST control); with HSF1 it was 1.65 fold enrichment (6-mer frequency, TF over GST control); in the test with SPIC it was 1.14 fold enrichment (6-mer frequency, TF over GST control); in the test with ELF4, 1.18 fold enrichment (6-mer frequency, TF over GST control); in the test with ELK4, 1.28 fold enrichment (6-mer frequency, TF over GST control). In addition, the binding signal with ETV2 is 1.23 fold enrichment (6-mer frequency, TF over GST control); in the test with ELF3 it was 1.22 fold enrichment (6-mer frequency, TF over GST control); with CRX, 2.34 fold enrichment (6-mer frequency, TF over GST control); with ETV1 it was 1.23 fold enrichment (6-mer frequency, TF over GST control); with ERF, 1.19 fold enrichment (6-mer frequency, TF over GST control); with ETV3L, 1.2 fold enrichment (6-mer frequency, TF over GST control). Further, the binding signal with ETS2 was 1.19 fold enrichment (6-mer frequency, TF over GST control); with SPDEF, 1.21 fold enrichment (6-mer frequency, TF over GST control); with ETV7, 1.18 fold enrichment (6-mer frequency, TF over GST control); with ELF5 it was 1.14 fold enrichment (6-mer frequency, TF over GST control); with ETV3 it was 1.19 fold enrichment (6-mer frequency, TF over GST control); with ETV6, 1.11 fold enrichment (6-mer frequency, TF over GST control).
